The term Inhibition denotes the percentage by which the read-out fell short of the control. A higher Inhibition goes with strong suppression.

This assay concerns Plasmodium falciparum. Nature of the assay: GSK_TCMDC: Inhibition of Plasmodium falciparum 3D7 in whole red blood cells, using parasite LDH activity as an index of growth. Test compounds present at 2uM. In kind it is functional.
Compound `O=C(O)C(F)(F)F.Oc1ccc(CCCNc2nc(NCc3ccccc3-c3ccccc3)nc(N3CCNCC3)n2)cc1` had an Inhibition of 94%.
The compound `COc1cc2c(cc1S(=O)(=O)c1ccc(OCc3ccc(Cl)cc3)cc1)CCN(Cc1ccc(NC(C)=O)s1)CC2` displayed an Inhibition of 89%.
The value for `O=C(NCCCCCN1CCC(c2c[nH]c3ccccc23)CC1)Nc1ccc(I)c(Cl)c1` was 99%; that for `CC(C)CN(Cc1c(O)ccc2[nH]c(-c3ccc(F)cc3F)nc12)CC(C)C` was 98%.
In the case of `COc1cc(NC(=O)c2ccc(-c3ccc(C(C)=O)cc3)s2)ccc1OCCN1CCCC1`, the Inhibition amounted to 100%.
`CCCCCCOc1ccc(C(=O)N(Cc2ccccc2)c2c(-c3ccccc3)nc3cc(C)ccn23)cc1` had an Inhibition of 95%.
Next, `c1ccc(Oc2ccc(Nc3ccnc(Nc4cccc(CNCCCN5CCOCC5)c4)n3)cc2)cc1`: 100%.
Next, `CC1(C)C2C=C(CN3CCC(NC(=O)Nc4ccc(Cl)c(Cl)c4)CC3)C1CC2` (stereo unspecified): 100%; `COc1ccc(NC(=O)[C@H](CC(C)C)Nc2ccnc(NCCc3ccc(F)cc3)n2)cc1.O=C(O)C(F)(F)F`: 86%; `Cl.O=C(/C=C/c1ccc(Cl)cc1)Nc1ccc2nc(CN3CCCC3)ccc2c1`: 85%.
With `O=C(Nc1ccc(OC2CCN(Cc3ccccc3)CC2)c(Cl)c1)c1cccs1.O=C(O)C(F)(F)F`, the Inhibition was 96%.
The value for `Cc1cc(N2CCN(C3CCCCC3)CC2)nc2cccc(O)c12` was 100%; that for `NCC(NC(=O)c1ccc(-c2c[nH]c3ncccc23)s1)c1ccccc1.O=CO` (stereo unspecified) was 95%; that for `Cc1cc(CN2C(=O)C(c3ccccc3)(c3ccccc3)N=C2N)c(C(F)(F)F)o1` was 97%.
The compound `Cc1cccc(C(=O)NC(NC(=S)Nc2ccc([N+](=O)[O-])cc2)C(Cl)(Cl)Cl)c1` (stereo unspecified) displayed an Inhibition of 96%.
Regarding `COc1ccc(OC)c(NC(=O)CSc2nc(-c3ccccc3Cl)ns2)c1`, the Inhibition is 95%.
Consider `CN1CCN(CCCN(Cc2ccc(-c3ccc(CNC4CCCC4)cc3)cc2)C(=O)CCC2CCCC2)CC1.O=C(O)C(F)(F)F`, for which the Inhibition was 98%.
Next, `Cc1ccccc1C1CCN(C2CCC(NC(=O)/C=C/c3ccccc3C(F)(F)F)CC2)CC1` (stereo unspecified): 83%; `CC(=O)Nc1ccc(CNC2Cc3ccc(-c4ccc(Cl)c(Cl)c4)cc3C2)cc1` (stereo unspecified): 89%.
The value for `CN(C)Cc1cccc(-c2cc3c(-c4cnn(C)c4)c(Cl)cnc3[nH]2)c1` was 96%; that for `Clc1cc(Nc2ccnc3ccc(Br)cc23)ccc1Oc1ccc(Cl)c2ccccc12` was 99%; that for `Cc1cc(-c2ccc(CN3Cc4ccccc4C3)cc2)ccc1S(=O)(=O)NCCN1CCCC1.O=C(O)C(F)(F)F` was 94%.
In the case of `CCc1ccc(C2CCN(CCCCNC(=O)c3ccc(-c4ccc(C(F)(F)F)cc4)cc3)CC2)c(OCCO)c1.Cl`, the Inhibition amounted to 100%.
Next, `O=S(=O)(c1cc(Cl)sc1Cl)N(CCC(O)(C(F)(F)F)C(F)(F)F)Cc1cccc(O)c1`: 98%; `N#Cc1c(-c2ccccc2)cn2c1[nH]c(=O)c1ccccc12`: 92%.
The value for `COc1ccc2nccc([C@@H](O)CN3CCC(NCc4nc5c(C#N)cccc5[nH]4)CC3)c2c1.O=C(O)C(=O)O` was 96%; that for `O=C(O)C(F)(F)F.Oc1ccc(CCNc2nc(NCCCOc3cccc(CN4CCCCC4)c3Cl)nc(N3CCNCC3)n2)cc1` was 100%; that for `Oc1ccc2ccccc2c1CNCC1CCCCC1` was 98%.
The value for `O=C(Nc1cccc(OC2CCN(Cc3ccccc3)CC2)c1)Nc1cccc([N+](=O)[O-])c1.O=C(O)C(F)(F)F` was 100%; that for `Cl.O=C(Nc1ccc2c(c1)CCNCC2)c1ccc(-c2ccc(Cl)cc2)cc1` was 96%.
Consider `COc1ccc2ncc(C#N)c(CCN3CCC(NCc4ccc5c(c4)NC(=O)CO5)CC3)c2c1.Cl`, for which the Inhibition stood at 99%.
For `CCOC(=O)N/N=C/[C@H](CCc1ccccc1)NC(=O)[C@H](CC(C)C)NC(=O)c1cc2cccc(OC)c2o1`, the Inhibition is on record as 84%.
Regarding `Cc1c2c(nn1-c1ccccc1)C(c1ccccc1)N(c1ccccc1)C2=O` (stereo unspecified), the Inhibition stood at 92%.
Compound `CS(=O)(=O)CCN(CCS(C)(=O)=O)Cc1ccc(-c2ccc3ncnc(Nc4ccc(OCc5cccc(F)c5)c(Cl)c4)c3c2)o1.Cc1ccc(S(=O)(=O)O)cc1` displayed an Inhibition of 90%.
Next, `Cn1nccc1C(=O)NCCNCc1ccc(-c2cccc(-c3nc4cc(F)ccc4[nH]3)c2)cc1.O=C(O)C(F)(F)F`: 100%; `Cc1cnc(CNCc2ccc(S(=O)(=O)Nc3ccc(Oc4cccc(Cl)c4)cc3)cc2)cn1.O=C(O)C(F)(F)F`: 97%.

The record behind these values is ChEMBL document CHEMBL1157539, “Thousands of chemical starting points for antimalarial lead identification” (Nature, 2010).
